Test results published in PubChem BioAssay (NCATS).
A number with no mark means an inactive call. Records with an inconclusive call do not appear. Entries that show only a call come without a potency. Activity calls are given as the source filed them. The call rests on the fitted dose curve; in most records, active means well fitted inhibition curve with a large enough effect; inconclusive means small, poorly fitted or top-dose-only effect; inactive means no such curve, though single readings can be large or run the other way.

Experiment: qHTS assay for measurement of the activity of small molecule inhibitors on Zika virus induced Caspase-3 activity in human astrocytoma cells (AID 1224859)
Conditions: SNB-19 ZIKV-induced caspase-3/7, luminescence, 6 h; series mostly up to 45.7 µM; activity change, negative = inhibition: at the top concentration
Method in brief: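 Caspase activation in ZIKV-infected SNB-19 cells (2 FFU/cell, 6 h) measured by Caspase-Glo 3/7 luminescence after 30 min RT; compound pre-incubated 1 h; normalised to uninfected and infected controls.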

Row | Structure (SMILES) | Potency
1 | CC(C)OC(=O)C(C(=O)OC(C)C)=C1SC=CS1 | inactive
2 | CCOC(=O)[C@H](CCc1ccccc1)N[C@H]1CCc2ccccc2N(CC(=O)O)C1=O | inactive
3 | S=P(N1CC1)(N1CC1)N1CC1 | inactive
4 | Nc1nc(F)nc2c1ncn2[C@@H]1O[C@H](CO)[C@@H](O)[C@@H]1O | inactive
5 | CNS(=O)(=O)CCc1ccc2[nH]cc(C3CCN(C)CC3)c2c1 | inactive
6 | CC1CC2C3CCC4=CC(=O)C=C[C@]4(C)[C@@]3(F)[C@@H](O)C[C@]2(C)[C@@]1(O)C(=O)CO (some centres undefined) | inactive
7 | Nc1nc(=S)c2[nH]cnc2[nH]1 | inactive
8 | Cc1nnc(NS(=O)(=O)c2ccc(N)cc2)s1 | inactive
9 | Cc1c(-c2ccc(O)cc2)n(Cc2ccc(OCCN3CCCCCC3)cc2)c2ccc(O)cc12 | inactive
10 | O=S(=O)(O)CCS | inactive
11 | CCCCc1oc2ccc(NS(C)(=O)=O)cc2c1C(=O)c1ccc(OCCCN(CCCC)CCCC)cc1 | inactive
12 | COc1cc([C@@H]2c3cc4c(cc3[C@H](O)[C@H]3COC(=O)[C@H]23)OCO4)cc(OC)c1OC | inactive
13 | O=C(NCC1CN(c2ccc(N3CCOCC3=O)cc2)C(=O)O1)c1ccc(Cl)s1 (centres undefined) | inactive
14 | NC(=O)N1c2ccccc2CC(=O)c2ccccc21 | inactive
15 | CC(=O)[C@H]1CC[C@H]2[C@@H]3CCC4=CC(=O)CC[C@]4(C)[C@H]3CC[C@]12C | inactive
16 | Cc1onc(-c2ccccc2Cl)c1C(=O)N[C@@H]1C(=O)N2[C@@H]1SC(C)(C)[C@@H]2C(=O)O | inactive
17 | Cc1cccc(Nc2ccncc2S(=O)(=O)NC(=O)NC(C)C)c1 | inactive
18 | CCn1cc(C(=O)O)c(=O)c2cc(F)c(N3CCN(C)CC3)cc21 | inactive
19 | CCCc1nc(C)c2c(=O)[nH]c(-c3cc(S(=O)(=O)N4CCN(CC)CC4)ccc3OCC)nn12 | inactive

Row | Structure (SMILES) | Potency
20 | O[C@@H](CNC[C@H](O)[C@H]1CCc2cc(F)ccc2O1)[C@@H]1CCc2cc(F)ccc2O1 | inactive
21 | CN1CCN(c2c(F)cc3c(=O)c(C(=O)O)cn(CCF)c3c2F)CC1 | inactive
22 | CS(=O)(=O)c1ccc([C@@H](O)[C@@H](CO)NC(=O)C(Cl)Cl)cc1 | inactive
23 | N[C@@H](Cc1ccc(O)c(O)c1)C(=O)O | inactive
24 | CC(C)NCC(O)c1ccc(NS(C)(=O)=O)cc1 (centres undefined) | inactive
25 | CNNCc1ccc(C(=O)NC(C)C)cc1 | inactive
26 | CC(=O)CC(c1ccccc1)c1c(O)c2ccccc2oc1=O (centres undefined) | inactive
27 | O=C(O)c1cc(=O)[nH]c(=O)[nH]1 | inactive
28 | O=c1cc(O)c(Cl)c[nH]1 | inactive
29 | COc1ccc(C(=O)CC(=O)c2ccc(C(C)(C)C)cc2)cc1 | inactive
30 | CCN(CC)CC#CCOC(=O)C(O)(c1ccccc1)C1CCCCC1 (centres undefined) | inactive
31 | CN(CCOc1ccc(CC2SC(=O)NC2=O)cc1)c1ccccn1 (centres undefined) | inactive
32 | C[C@@H]1C[C@H]2[C@@H]3CCC4=CC(=O)C=C[C@]4(C)[C@@]3(Cl)[C@@H](O)C[C@]2(C)[C@@]1(OC(=O)c1ccco1)C(=O)CCl | inactive
33 | COCCCOc1cc(C[C@@H](C[C@H](N)[C@@H](O)C[C@H](C(=O)NCC(C)(C)C(N)=O)C(C)C)C(C)C)ccc1OC | inactive
34 | CC(C)(C)C(=O)OCOP(=O)(COCCn1cnc2c(N)ncnc21)OCOC(=O)C(C)(C)C | inactive
35 | NC(=O)c1cccnc1 | inactive
36 | O=S(=O)(c1cccc2cnccc12)N1CCCNCC1 | inactive
37 | Oc1c(Cl)cc(Cl)c2cccnc12 | inactive

Experiment: qHTS Screen of the MIPE 4.0 Collection Against Ewings Sarcoma (RDES) (AID 1259252); further: nearly all actives have a fitted effect of over 35% in size; further: potency means the concentration at half of the fitted maximal effect
Conditions: RD-ES Ewing sarcoma viability, CellTiter-Glo, 48 h; series mostly up to 45.8 µM; viability (percent of control): at the top concentration
Method in brief: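 Measured: ATP luminescence (CellTiter-Glo) 10 min after reagent addition, following 48 h drug treatment. Relative luciferase units converted to percent activity, with no-cell wells as full and DMSO wells as zero inhibition.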

Row | Structure (SMILES) | viability (percent of control) [%] | Potency
38 | CC(C)OC(=O)C(C(=O)OC(C)C)=C1SC=CS1 | 122 | –
39 | CCOC(=O)[C@H](CCc1ccccc1)N[C@H]1CCc2ccccc2N(CC(=O)O)C1=O | – | 23.5 µM (active)
40 | S=P(N1CC1)(N1CC1)N1CC1 | – | 16.6 µM (active)
41 | Nc1nc(F)nc2c1ncn2[C@@H]1O[C@H](CO)[C@@H](O)[C@@H]1O | – | 0.59 µM (active)
42 | CNS(=O)(=O)CCc1ccc2[nH]cc(C3CCN(C)CC3)c2c1 | – | 0.372 µM (active)
43 | CC1CC2C3CCC4=CC(=O)C=C[C@]4(C)[C@@]3(F)[C@@H](O)C[C@]2(C)[C@@]1(O)C(=O)CO (some centres undefined) | 121 | –
44 | Nc1nc(=S)c2[nH]cnc2[nH]1 | – | 0.935 µM (active)
45 | Cc1nnc(NS(=O)(=O)c2ccc(N)cc2)s1 | – | 14.8 µM (active)
46 | Cc1c(-c2ccc(O)cc2)n(Cc2ccc(OCCN3CCCCCC3)cc2)c2ccc(O)cc12 | 116 | –
47 | O=S(=O)(O)CCS | 125 | –
48 | CCCCc1oc2ccc(NS(C)(=O)=O)cc2c1C(=O)c1ccc(OCCCN(CCCC)CCCC)cc1 | – | 23.5 µM (active)
49 | COc1cc([C@@H]2c3cc4c(cc3[C@H](O)[C@H]3COC(=O)[C@H]23)OCO4)cc(OC)c1OC | 19.6 | –
50 | O=C(NCC1CN(c2ccc(N3CCOCC3=O)cc2)C(=O)O1)c1ccc(Cl)s1 (centres undefined) | 112 | –
51 | NC(=O)N1c2ccccc2CC(=O)c2ccccc21 | 116 | –
52 | CC(=O)[C@H]1CC[C@H]2[C@@H]3CCC4=CC(=O)CC[C@]4(C)[C@H]3CC[C@]12C | – | 3.32 µM (active)
53 | Cc1onc(-c2ccccc2Cl)c1C(=O)N[C@@H]1C(=O)N2[C@@H]1SC(C)(C)[C@@H]2C(=O)O | 124 | –
54 | Cc1cccc(Nc2ccncc2S(=O)(=O)NC(=O)NC(C)C)c1 | 110 | –
55 | CCn1cc(C(=O)O)c(=O)c2cc(F)c(N3CCN(C)CC3)cc21 | 105 | –
56 | CCCc1nc(C)c2c(=O)[nH]c(-c3cc(S(=O)(=O)N4CCN(CC)CC4)ccc3OCC)nn12 | – | 7.43 µM (active)

Row | Structure (SMILES) | viability (percent of control) [%] | Potency
57 | O[C@@H](CNC[C@H](O)[C@H]1CCc2cc(F)ccc2O1)[C@@H]1CCc2cc(F)ccc2O1 | – | 23.5 µM (active)
58 | CN1CCN(c2c(F)cc3c(=O)c(C(=O)O)cn(CCF)c3c2F)CC1 | 122 | –
59 | CS(=O)(=O)c1ccc([C@@H](O)[C@@H](CO)NC(=O)C(Cl)Cl)cc1 | – | 13.2 µM (active)
60 | N[C@@H](Cc1ccc(O)c(O)c1)C(=O)O | 127 | –
61 | CC(C)NCC(O)c1ccc(NS(C)(=O)=O)cc1 (centres undefined) | – | 5.9 µM (active)
62 | CNNCc1ccc(C(=O)NC(C)C)cc1 | 142 | –
63 | CC(=O)CC(c1ccccc1)c1c(O)c2ccccc2oc1=O (centres undefined) | 123 | –
64 | O=C(O)c1cc(=O)[nH]c(=O)[nH]1 | 127 | –
65 | O=c1cc(O)c(Cl)c[nH]1 | 122 | –
66 | COc1ccc(C(=O)CC(=O)c2ccc(C(C)(C)C)cc2)cc1 | – | 1.05 µM (active)
67 | CCN(CC)CC#CCOC(=O)C(O)(c1ccccc1)C1CCCCC1 (centres undefined) | 112 | –
68 | CN(CCOc1ccc(CC2SC(=O)NC2=O)cc1)c1ccccn1 (centres undefined) | – | 6.62 µM (active)
69 | C[C@@H]1C[C@H]2[C@@H]3CCC4=CC(=O)C=C[C@]4(C)[C@@]3(Cl)[C@@H](O)C[C@]2(C)[C@@]1(OC(=O)c1ccco1)C(=O)CCl | – | 3.72 µM (active)
70 | COCCCOc1cc(C[C@@H](C[C@H](N)[C@@H](O)C[C@H](C(=O)NCC(C)(C)C(N)=O)C(C)C)C(C)C)ccc1OC | 129 | –
71 | CC(C)(C)C(=O)OCOP(=O)(COCCn1cnc2c(N)ncnc21)OCOC(=O)C(C)(C)C | – | 0.372 µM (active)
72 | NC(=O)c1cccnc1 | 112 | –
73 | O=S(=O)(c1cccc2cnccc12)N1CCCNCC1 | – | 26.4 µM (active)
74 | Oc1c(Cl)cc(Cl)c2cccnc12 | – | 13.2 µM (active)
